Test results published in PubChem BioAssay (EPA / NIEHS).
Inconclusive results are not listed. Activity calls are given as the source filed them. Rule for the calls: active = hit-call score of the fitted dose curve at least 0.9, where 1 is the maximum; inconclusive = response in the unintended direction; inactive = score below 0.9.

assay: ACEA_ER_AUC_viability: ACEA Biosciences xCELLigence Real-Time Cell Analysis on Estrogen Receptor Agonism for Viability (AID 2283782);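 note: hit means loss of impedance signal meaning reduced cell growth or viability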
In short: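 Continuous-exposure impedance cell analysis uses T-47D cells in charcoal-stripped serum, eight 1:4 dilutions topping at 100 uM final, biological duplicate. Area under the growth curve at 80 h is fitted against DMSO baseline.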

Row | Compound | outcome | AC50
1 | Clc1cc(Cl)c(Cl)c(Cl)c1Cl | inactive | –
2 | C=CC(C)(O)CC/C=C(\C)CC (centres undefined) | – | 50 µM (active)
3 | Cc1cccc(C(C)(C)C)c1O | inactive | –
4 | COC(=O)C=Cc1ccccc1 | inactive | –
5 | O=C(Oc1ccccc1)c1ccccc1C(=O)Oc1ccccc1 | – | 86.1 µM (active)
6 | N#CC1(N)CCCCC1 | inactive | –
7 | CCC(C)(O)CCCC(C)C (centres undefined) | inactive | –
8 | Nc1ncnc2nc[nH]c12 | inactive | –
9 | Cn1ccnc1 | inactive | –
10 | CC(C)(CO)COC(=O)C(C)(C)CO | inactive | –
11 | O=C(OCc1ccccc1)c1ccc(O)cc1 | – | 82.6 µM (active)
12 | CCCCOCCOCCOC(C)=O | inactive | –
13 | O=C(O)C1CCC(C(=O)O)CC1 (centres undefined) | inactive | –
14 | C=CC(C)(CCC=C(C)C)OC(=O)C=Cc1ccccc1 (centres undefined) | – | 83.6 µM (active)
15 | CCOC(=O)/C=C\C(=O)OCC | – | 82.6 µM (active)
16 | Cc1cc(C)c(C=O)c(C)c1 | inactive | –
17 | CC(C)[N+](C)(CCOC(=O)C1c2ccccc2Oc2ccccc21)C(C)C | inactive | –

Row | Compound | outcome | AC50
18 | CCOC(=O)c1ccc(C)cc1 | inactive | –
19 | CC(C)c1ccc(O)c(C(C)C)c1 | – | 79.4 µM (active)
20 | CCOC(=O)OC(=O)OCC | inactive | –
21 | CC1(C)[C@@H]2CC[C@@]1(C)C(=O)C2 | inactive | –
22 | C=CC(=O)OCCCCCCCC(C)C | inactive | –
23 | C=C(C)C(=O)OCC(O)COc1ccc(C(C)(C)c2ccc(OCC(O)COC(=O)C(=C)C)cc2)cc1 (centres undefined) | – | 30.3 µM (active)
24 | CCCC(CC)c1ccccc1 (centres undefined) | inactive | –
25 | N=C1C=CC(=C(c2ccc(N)cc2)c2ccc(N)cc2)C=C1 | – | 34.5 µM (active)
26 | c1ccc(Nc2cccc3ccccc23)cc1 | – | 81.4 µM (active)
27 | CC(C)(C)N | inactive | –
28 | CCC1COC(=O)O1 (centres undefined) | inactive | –
29 | C=CC(=O)OCCCCCCOC(=O)C=C | – | 85.3 µM (active)
30 | CCNc1nc(NC(C)(C)C)nc(OC)n1 | – | 26.2 µM (active)
31 | C=CC(=O)O[C@H]1C[C@@H]2CC[C@@]1(C)C2(C)C | inactive | –
32 | CO[Si](CCCS)(OC)OC | inactive | –
33 | CC(C)C(=O)OCCOc1ccccc1 | inactive | –
34 | CCCCC(CC)COC(=O)/C=C/c1ccc(OC)cc1 (centres undefined) | – | 40.1 µM (active)
